Compound activity (PubChem)
ELG1 DNA repair = qHTS screen for small molecules that inhibit ELG1-dependent DNA repair in human embryonic kidney (HEK293T) cells expressing luciferase-tagged ELG1; HEK293T ELG1-luciferase reporter, luminescence, 16 h; DNA damage induced by 5-fluorouridine; Potency, µM (titrated, usually from 46.1 µM), inactives show at the top dose activity change, negative = inhibition, usual class: inhibitors; actives 2.3% (n = 330,000); also: potency is read from the fitted curve at half-maximal effect; % is scaled to controls: 0 for no effect and ±100 for the full control effect; nearly all actives have a fitted effect of over 55% in size
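5-Fluorouridine DNA damage + compound/DMSO, 2,000 cells/well, 16 h, 37 °C/5% CO2. ONE-Glo, 30 min RT, luminescence. Readout = decrease in reporter signal.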
RORg inh = qHTS for inhibitors of ROR gamma transcriptional activity; AID 2551, 2010; Potency, µM (top dose mostly 53.6 µM), inactives show at the top dose activity change, negative = inhibition, hits mostly inhibitors; actives 5.4% (n = 310,000); Drosophila S2 Gal4-RORgamma UAS-luciferase reporter, 20 h; also: potency is read from the fitted curve at half-maximal effect; % is scaled to controls: 0 for no effect and ±100 for the full control effect; nearly all actives have a fitted effect of over 60% in size
Target sequence (P51450 whole entry, looked up, the tested form may be a part): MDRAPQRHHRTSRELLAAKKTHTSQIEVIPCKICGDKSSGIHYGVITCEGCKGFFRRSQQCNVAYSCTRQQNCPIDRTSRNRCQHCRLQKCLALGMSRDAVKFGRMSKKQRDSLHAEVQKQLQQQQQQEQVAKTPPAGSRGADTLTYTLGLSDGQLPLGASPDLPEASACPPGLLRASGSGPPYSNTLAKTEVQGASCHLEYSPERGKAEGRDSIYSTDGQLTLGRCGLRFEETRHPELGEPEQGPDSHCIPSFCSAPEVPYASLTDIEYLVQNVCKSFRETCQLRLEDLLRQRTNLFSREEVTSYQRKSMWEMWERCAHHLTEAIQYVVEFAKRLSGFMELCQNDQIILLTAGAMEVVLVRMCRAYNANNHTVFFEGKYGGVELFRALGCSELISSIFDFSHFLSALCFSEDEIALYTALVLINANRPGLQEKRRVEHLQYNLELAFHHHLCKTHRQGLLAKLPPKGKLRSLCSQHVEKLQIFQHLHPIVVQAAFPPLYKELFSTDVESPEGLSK
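In this cell-based reporter format, copper sulfate (700 uM final) drives Gal4–ROR gamma fusion expression from a metallothionein promoter in Drosophila Schneider cells; compounds preincubated 1 hr, reporter read after 20 hr at ambient temperature.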
p53 reactivator = qHTS assay for re-activators of p53 using a Luc reporter. AID 504706, 2011. H1299 p53-A138V BP100-luciferase reporter, luminescence, 24 h. actives 0.063% (n = 320,000). Potency, µM (highest dose often 92.2 µM), inactives show top-dose activity change, positive = activation, hits mostly activators; also: potency is read from the fitted curve at half-maximal effect; % of control where 0% means no effect; nearly all actives have a fitted effect of over 45% in size
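H1299 (p53-null), stable ts p53-A138V + BP100-Luc; 1000 cells/well, Opti-MEM/10% FBS; cpd 4 pt, 1:5; 24 h, 37 deg C, 5% CO2; detection reagent 10 min RT; luminescence.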
BRCA1 expr up = qHTS Assay to Identify Small Molecule Activators of BRCA1 Expression | actives 1.1% (n = 380,000) | MCF7-BRCA1-FFLuc reporter, luminescence, 48 h; response scale: scaled: vehicle 0%, 10 µM genistein 100% | Potency, µM (series often up to 46.1 µM), for the others: top-dose activation, actives largely listed as activators | AID 624202, 2012; also: potency is read from the fitted curve at half-maximal effect; nearly all actives have a fitted effect of over 80% in size
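MCF7-BRCA1-FFLuc cells, 2000/well in phenol-red-free MEM, attached 2 h then treated 48 h at 37 C. Luciferase luminescence read 15 min after reagent; normalized to genistein maximum activation (10microM) and DMSO, concentration-response fitted.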
Gal4-VP16 FLuc = VP16 counterscreen qHTS for inhibitors of ROR gamma transcriptional activity; Drosophila S2 Gal4-VP16 UAS-luciferase, luminescence, 20 h; Potency, µM (titrated, usually from 53.6 µM), for inactives: at the highest dose activity, negative = inhibition, most hits filed as inhibitors; actives 3.5% (n = 310,000); AID 2546, 2010;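 also: Gal4-VP16 expression switched on by copper sulfate through the metallothionein promoter; potency is read from the fitted curve at half-maximal effect; % is scaled to controls: 0 for no effect and ±100 for the full control effect; nearly all actives have a fitted effect of over 50% in size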
Giardia killer = Small Molecules that selectively kill Giardia lamblia: qHTS; Giardia lamblia trophozoite viability; activity change, % at 7.66 µM, hits read low; actives 0.15% (n = 340,000); AID 540267, 2011; in the data active = activity change below about -80%; inconclusive = between about -30% and that limit;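 also: parasites exposed to compound for two days anaerobically before the ATP read; % is scaled to controls: 0 for no effect and ±100 for the full control effect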
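ATP-content bioluminescence gauges trophozoite survival. Cells (100/well) receive compound and incubate anaerobically for 48 hrs at 37 deg C; detection reagent follows for 15-30 min at room temperature.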
Active calls of the source: *; u = inconclusive; x = no result shown; ! = not confirmed by another sample; [ ] = dose if it differs, or a comment. A selection: hits, their analogues and other compounds. The true share with any hit is near 7.6%. Unless noted, calls follow the shape of the dose curve; as a rule, active = well fitted curve in the direction sought with a large enough effect; inconclusive = small, poorly fitted or top-dose-only effect, or another doubt; inactive = no such curve, though single readings can be large; an effect the other way counts as inactive or inconclusive.

SMILES	ELG1 DNA repair	RORg inh	p53 reactivator	BRCA1 expr up	Gal4-VP16 FLuc	Giardia killer
O=C(/C=C/c1ccc(OC(F)F)cc1)Nc1cccc(S(=O)(=O)NC2=NCCCCC2)c1	u	u	-4%	-17%	u	-3
COc1cc(N=Nc2cccc(S(N)(=O)=O)c2)c2ccccc2c1N	u	11µM*	-7%	-97%	-1%	5
CCCCn1c(SCC(=O)/C(C#N)=C(\C)N)nc2ccccc2c1=O	-20%	u	-19%	-34%	u	-1
COc1cccc(CC(=O)Nn2c(C)nc3ccccc3c2=O)c1	u	-38%	5%	17%	0%	12
Cc1ccc(Cn2cnc3c(cnn3C(C)(C)C)c2=O)cc1	16µM*	-28%	2%	-5%	u	9
Cn1c(=O)[nH]c(=O)c2c1nc(CN1CCN(c3ccccc3F)CC1)n2CCCc1ccccc1	6.5µM*	2%	-16%	10%	12%	3
CCCn1nc(C(=O)NC2CC2)c2ccccc2c1=O	18%	x	-8%	-7%	x	-19
N#C/C(=C\c1ccc(N2CCOCC2)o1)c1ccccc1	u	u	-14%	-7%	20µM*	-3
O=C(COc1cccc(Br)c1)Nc1ccc(Cl)c(S(=O)(=O)N2CCOCC2)c1	23µM*	x	5%	-37%	x	-13
Cc1cc(C(=O)NC2CCCc3c2cnn3-c2cccc(C)c2C)n(C)n1 (configuration not stated)	-4%	u	1%	-32%	2.2µM*	0
c1coc(CNc2nc3nonc3nc2NCc2ccco2)c1	0%	0%	16%	-49%	13µM*	6
COc1ccccc1N1C(=O)CCC1(C#N)c1ccc(Br)cc1 (configuration not stated)	3%	9%	-4%	6%	5%	1
CC(C)c1nnc(NC(=O)c2cccs2)s1	u	u	11%	u	u	-11
C/C(=C\c1ccccc1)CN(C)CCN(C)C	-1%	-11%	-17%	x	-5%	x
CN1CCN(c2nc3ccccc3nc2C(C#N)S(=O)(=O)c2ccccc2)CC1 (configuration not stated)	8.2µM*	-9%	-4%	-26%	-8%	-7
O=C(O)c1cccc(NC(=O)c2ccc3c(c2)C(=O)N(CC2CCCO2)C3=O)c1 (configuration not stated)	-2%	0.56µM*	3%	14%[1.84 µM]	-30%	-7
Cc1cccc(OCC(=O)Nc2sc3c(c2C#N)CCC3)c1	u	u	9%	10µM*	27%	6
Cc1ccccc1N1C(=O)[C@@H]2Cc3ccccc3CN2C1=O	7%	19%	-2%	1%	4%	-19
CCOC(=O)C1=C(C)N(C)C(=S)NC1c1c(OCC)ccc2ccccc12 (configuration not stated)	6%	2.8µM*	0%	0%	18µM*	-25
COc1ccc(Oc2nc3c(c(=O)n(C)c(=O)n3C)n2C)cc1	9.2µM*	33%[1.91 µM]	0%	12%	-1%	1
Cc1cccc(-n2c(Cc3ccccc3)n[nH]c2=S)c1	8%	4µM*	0%	-12%	14µM*	4
Cc1oc(-c2ccc(-c3ccccc3)cc2)nc1CN(CCO)C(C)C	u	7.9µM*	-9%	20%	u	18
O=C(O)c1ccc2c3n(nc2c1)-c1ccc(Cl)cc1CO3	1%	7.1µM*	x	23%	3.2µM*	3
COc1ccc(-c2n[nH]c(=S)n2-c2ccc3c(c2)OCCO3)cc1	u	2.8µM*	4%	-27%	u	3
CCCN(CC(=O)Nc1ccccc1C)C(=O)C1CCN(S(=O)(=O)c2ccc3c(c2)OCCO3)CC1	x	x	x	-2%	x	-19
SMILES	ELG1 DNA repair	RORg inh	p53 reactivator	BRCA1 expr up	Gal4-VP16 FLuc	Giardia killer
COc1ccc(CN(CCC(c2ccccc2)c2ccc(OC(C)C)cc2)C(=O)CCl)cc1OC (configuration not stated)	u	13µM*	-20%	-106%	u	-14
O=C(NCCc1c[nH]c2ccccc12)c1cnc2sccn2c1=O	u	34%	u	1%	13%	9
CC(C)(C)c1ccc(C(=O)NCCN2CCOCC2)cc1	x	x	x	57%	x	52
CCCNC(=O)C(Cc1ccc(C(F)(F)F)cc1)NC(=O)c1ccc(C#N)cc1 (configuration not stated)	0%	x	11%	-16%	x	-3
CCCS(=O)(=O)NC(=O)C1(C)CCN(C(=O)Cc2ccc(OC)c(OC)c2)C1 (configuration not stated)	x	x	x	0%	x	x
CSc1nc(-c2ccco2)nn1S(=O)(=O)c1ccc(C)cc1	17%	-25%	-3%	0%	-6%	u
CN(Cc1ccccc1)C(=O)c1ccc(NC(=O)Cc2ccc(NC(=O)C3CCN(C(=O)C4CCC4)CC3)cc2)cc1	x	x	x	7%	x	u
N#C/C(=C(/O)c1ccc(C(=O)c2ccccc2)cc1)c1nc2ccccc2[nH]1	-2%	5%	-1%	0%	14%	-10
CCCNC(=O)c1ccc(N2CC3CC(C2)c2cccc(=O)n2C3)c(NC(=O)Nc2ccc(CC)cc2)c1 (configuration not stated)	-19%	15%	-5%	-7%	-4%	9
Cc1oc(-c2ccc(-c3ccccc3)cc2)nc1CN(C)C1CCOC1 (configuration not stated)	u	14µM*	8%	u	u	9
COc1ccc(C(=O)C2CCCN(C(=O)c3ccoc3C)C2)cc1F (configuration not stated)	-19%	3%	10%	-2%	-2%	8
c1ccc2c(c1)ncn2CCC1CCCCC1	-19%	7.9µM*	5%	11%	-91%	-3
COc1cc(C=O)ccc1OCCCOc1ccccc1C(=O)O	u	1.4µM*	-13%	-44%	6.3µM*	-3
c1ccc(OCc2nc3ccccc3[nH]2)cc1	u	69%	u	u	-18%	-4
CCOc1ccc(OCCN2CCCCC2)cc1	12%	-11%	7%	-3%	-3%	5
CC(C)c1cc(C(=O)NC2CCCc3c2cnn3-c2ccccc2F)no1 (configuration not stated)	u	-29%	11%	0%	11µM*	5
